Experimental data: publication PMC4336329 (PLoS ONE, 2015)
Among all 310,000 compounds or so, about 14,000 (4.5%) showed an effect of 50% or more. The effect is printed as a negative number. The entries come from a sample that favours strong results as a whole.

Molecular target: human ether-à-go-go-related gene (hERG) potassium channel (human, UniProt Q12809)
Experiment: primary screen, population patch clamp on CHO cells stably expressing hERG; higher = less effect of the substance
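Also: peak tail current of the secondary pulse compared with the same well before compound.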

human ether-à-go-go-related gene (hERG) potassium channel, sequence (Q12809 whole entry, looked up): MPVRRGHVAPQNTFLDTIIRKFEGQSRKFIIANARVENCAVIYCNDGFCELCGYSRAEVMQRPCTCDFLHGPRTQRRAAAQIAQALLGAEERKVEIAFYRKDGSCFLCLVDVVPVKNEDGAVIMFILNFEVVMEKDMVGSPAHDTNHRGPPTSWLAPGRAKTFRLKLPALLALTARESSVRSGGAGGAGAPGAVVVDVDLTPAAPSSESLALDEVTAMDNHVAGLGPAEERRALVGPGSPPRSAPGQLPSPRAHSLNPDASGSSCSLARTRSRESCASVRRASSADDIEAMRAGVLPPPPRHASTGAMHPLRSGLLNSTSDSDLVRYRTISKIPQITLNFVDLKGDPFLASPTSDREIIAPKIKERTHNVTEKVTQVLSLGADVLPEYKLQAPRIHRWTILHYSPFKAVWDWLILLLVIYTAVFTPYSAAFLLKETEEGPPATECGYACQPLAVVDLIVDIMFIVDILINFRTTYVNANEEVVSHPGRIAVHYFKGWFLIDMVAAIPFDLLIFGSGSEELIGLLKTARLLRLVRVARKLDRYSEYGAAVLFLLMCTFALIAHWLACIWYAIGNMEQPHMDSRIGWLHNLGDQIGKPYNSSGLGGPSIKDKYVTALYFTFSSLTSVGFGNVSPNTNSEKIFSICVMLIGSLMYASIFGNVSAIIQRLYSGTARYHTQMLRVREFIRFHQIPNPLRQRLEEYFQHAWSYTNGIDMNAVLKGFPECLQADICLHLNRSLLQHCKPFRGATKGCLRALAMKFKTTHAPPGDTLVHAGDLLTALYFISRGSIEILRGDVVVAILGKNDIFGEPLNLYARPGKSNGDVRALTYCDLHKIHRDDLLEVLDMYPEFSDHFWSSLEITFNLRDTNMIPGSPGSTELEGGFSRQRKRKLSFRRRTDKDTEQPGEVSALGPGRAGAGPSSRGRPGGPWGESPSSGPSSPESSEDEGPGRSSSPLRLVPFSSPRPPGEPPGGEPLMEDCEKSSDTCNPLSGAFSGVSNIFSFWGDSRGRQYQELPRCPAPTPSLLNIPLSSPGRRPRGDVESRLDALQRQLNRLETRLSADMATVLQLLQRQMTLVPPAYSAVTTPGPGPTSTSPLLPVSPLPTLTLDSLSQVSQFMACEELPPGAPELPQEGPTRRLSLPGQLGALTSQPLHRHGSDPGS

Going from `Cc1c(N)cccc1-n1cccc1` to `Cc1c(NC(=O)CSCc2ccccc2)cccc1C(=O)O`, the “hERG current change (%, negative = inhibition) at 10uM” value rises from 16.2% to 18%.

First: Cc1ccc2oc(C(=O)N(C)CCC(O)c3ccccc3)c(C)c2c1 (stereo not drawn)
Second: Cc1ccc2sc(N(CCCN(C)C)C(=O)CCS(=O)(=O)c3ccccc3)nc2c1C
The “hERG current change (%, negative = inhibition) at 10uM” value of the first is higher: 11.5% for the first, -6.04% for the second.

Going from `COc1ccc(S(=O)(=O)NCCSCc2cccc(C)c2)cc1Br` to `COc1ccc(-c2cc(CNS(=O)(=O)c3cc(OC)ccc3OC)on2)cc1`, the “hERG current change (%, negative = inhibition) at 10uM” value rises from -0.641% to 6.1%.

Going from `CCNC(=O)NS(=O)(=O)c1cnccc1Nc1cccc(Cl)c1` to `CC(O)(CS(=O)(=O)Cc1ccccc1)C(=O)Nc1cccc(C(F)(F)F)c1` (stereo not drawn), the “hERG current change (%, negative = inhibition) at 10uM” value falls from 25.1% to 1.72%.

Compared with `c1ccc(-c2noc(C3CCC3)n2)nc1`, `Clc1ncccc1-c1nnn(-c2ccccc2)n1` is higher in “hERG current change (%, negative = inhibition) at 10uM” value: 4.59% for the first, 15.1% for the second.

First: CC(C)CC(=O)N/N=C/c1c(N)n(C)c(=O)n(C)c1=O
Second: Cn1nnnc1SCC(=O)c1c(N)n(C)c(=O)n(C)c1=O
The “hERG current change (%, negative = inhibition) at 10uM” value of the first is higher: 21.7% for the first, 18.3% for the second.

Going from `CCN1CCN(CCNC(=O)Cn2c(=O)c3cccn3c3ccc(F)cc32)CC1` to `CN1CCN(CCNC(=O)Cn2c(=O)c3cccn3c3ccc(F)cc32)CC1`, the “hERG current change (%, negative = inhibition) at 10uM” value rises from -2.61% to 14.1%.

First: O=C(Cn1c(=O)c2cccn2c2ccccc21)NCCCN1CCCCC1
Second: COc1ccc(N2CCN(CCCNC(=O)Cn3c(=O)c4cccn4c4ccccc43)CC2)cc1
The “hERG current change (%, negative = inhibition) at 10uM” value of the first is higher: 3.5% for the first, -43.7% for the second.

Compared with `O=C(Cn1c(=O)c2cccn2c2ccc(F)cc21)NCCCN1CCN(c2ccccc2F)CC1`, `O=C(Cn1c(=O)c2cccn2c2cccnc21)NCCCN1CCN(c2ccc(F)cc2)CC1` is lower in “hERG current change (%, negative = inhibition) at 10uM” value: -50.5% for the first, -76.4% for the second.

First: COc1ccc(N2CCN(CCCNC(=O)Cn3c(=O)c4cccn4c4cccnc43)CC2)cc1
Second: COc1ccc(N2CCN(C(=O)Cn3c(=O)c4cccn4c4cccnc43)CC2)cc1
The “hERG current change (%, negative = inhibition) at 10uM” value of the first is lower: -57.2% for the first, -15.3% for the second.

First: NS(=O)(=O)c1ccc(CCNC(=O)Cn2c(=O)c3cccn3c3cccnc32)cc1
Second: COCCN1Cc2cccc(C(=O)Nc3ccc(S(=O)(=O)N4CCCCC4)cc3)c2C1=O
The “hERG current change (%, negative = inhibition) at 10uM” value of the first is higher: 22.3% for the first, -4.49% for the second.

First: COc1ccccc1CCNC(=O)C(=O)NCCC1CCCCN1S(=O)(=O)c1cccs1 (stereo not drawn)
Second: COc1cc(C(C)=O)ccc1OCC(O)CN1CCN(S(=O)(=O)c2ccccc2)CC1 (stereo not drawn)
The “hERG current change (%, negative = inhibition) at 10uM” value of the first is higher: -6.92% for the first, -11.5% for the second.

First: CCn1cc([N+](=O)[O-])c(C(=O)N2N=C(c3ccc4ccccc4c3)CC2c2ccccc2O)n1 (stereo not drawn)
Second: O=S1(=O)c2cccc3cccc(c23)N1Cc1ccc(-c2nnco2)cc1
The “hERG current change (%, negative = inhibition) at 10uM” value of the first is lower: 3.19% for the first, 7.2% for the second.

First: Cc1[nH]c2ccccc2c1/C=N/NC(N)=S
Second: O=C(NC(=S)Nc1ccc2nc[nH]c2c1)c1ccccc1
The “hERG current change (%, negative = inhibition) at 10uM” value of the first is lower: 2.1% for the first, 12.4% for the second.

First: N#CCCS(=O)(=O)c1nnnn1-c1ccccc1
Second: Cc1cc(=O)c(C(=O)O)nn1-c1ccccc1
The “hERG current change (%, negative = inhibition) at 10uM” value of the first is lower: -18.7% for the first, 5.86% for the second.

Going from `Cn1c(O)c(N=NC(=O)Cn2c(C(F)(F)F)nc3ccccc32)c2ccccc21` to `Cc1cc(=O)c(C(=O)O)nn1-c1cccc(C(F)(F)F)c1`, the “hERG current change (%, negative = inhibition) at 10uM” value falls from 6.02% to -74.6%.

First: CC(C)C(C(=O)O)N1C(=O)/C(=C/c2cccn2C)SC1=S (stereo not drawn)
Second: CCn1nc(CC(=O)O)c2ccccc2c1=O
The “hERG current change (%, negative = inhibition) at 10uM” value of the first is lower: -0.129% for the first, 22.9% for the second.

Compared with `COCC1CCCN(C(=O)c2ccc3oc(Cc4ccc(Cl)cc4)nc3c2)C1` (stereo not drawn), `COc1ccccc1C1N(c2cc(Cl)ccc2OC)C(=O)C2CCCN21` (stereo not drawn) is higher in “hERG current change (%, negative = inhibition) at 10uM” value: -24.7% for the first, 1.23% for the second.

Compared with `Cc1ccc(NC(=O)CN2CCCC2)cc1.Cl`, `O=C(CN1CCCC1)Nc1ccc(F)cc1` is higher in “hERG current change (%, negative = inhibition) at 10uM” value: 19.1% for the first, 23.3% for the second.

Going from `O=C(CN1CCN(C(=O)C2CC2)CC1)Nc1cc(C(F)(F)F)cc(C(F)(F)F)c1` to `O=C(CN1CCCC1)Nc1cc(C(F)(F)F)cc(C(F)(F)F)c1`, the “hERG current change (%, negative = inhibition) at 10uM” value rises from -54.4% to -17.9%.

Compared with `O=C(CN1CCN(C(=O)N2CCCCC2)CC1)Nc1ccc(F)cc1`, `O=C(CN1CCN(C(=O)C2CCC2)CC1)Nc1ccc(F)cc1` is higher in “hERG current change (%, negative = inhibition) at 10uM” value: -74.9% for the first, -69.9% for the second.

Compared with `O=C(C1CCCC1)N1CCCC(Nc2ccc(F)cc2)C1` (stereo not drawn), `O=C(CN1CCCC1)NCC(=O)Nc1ccc(F)cc1` is higher in “hERG current change (%, negative = inhibition) at 10uM” value: -37.2% for the first, 8.87% for the second.

First: Cl.O=C(CN1CCN(c2cccc(C(F)(F)F)c2)CC1)Nc1cccc(C(F)(F)F)c1
Second: O=C(O)c1nn(-c2cccc(C(F)(F)F)c2)ccc1=O
The “hERG current change (%, negative = inhibition) at 10uM” value of the first is lower: -1.14% for the first, 21.5% for the second.

Compared with `COC(=O)Nc1ccc(S(=O)(=O)N2CCCc3ccccc32)cc1`, `O=C(CNS(=O)(=O)c1ccc(F)cc1)N1CCN(c2ccccc2)CC1` is lower in “hERG current change (%, negative = inhibition) at 10uM” value: 8.63% for the first, -11.7% for the second.

Going from `O=C1Oc2ccccc2C(=O)/C1=C/N1CCN(c2ccccc2F)CC1` to `Cc1cc(/C=C2\Cc3ccccc3C2=O)c(C)n1-c1ccccc1`, the “hERG current change (%, negative = inhibition) at 10uM” value rises from -0.353% to 1.62%.

Compared with `O=c1[nH]c(Cl)ccc1CN1CCOCC1`, `O=C(Nc1ccc(N2CCOCC2)c(F)c1)c1cccs1` is lower in “hERG current change (%, negative = inhibition) at 10uM” value: 14.5% for the first, 1.9% for the second.

Going from `Cc1ccccc1C(=O)Nn1cnnc1` to `Cc1cccc2sc(N(CCCN(C)C)C(=O)CCS(=O)(=O)c3ccccc3)nc12`, the “hERG current change (%, negative = inhibition) at 10uM” value falls from 3.49% to -35%.

Compared with `COc1ccc(S(=O)(=O)NCc2ccc(C(=O)NCCCN3CC(C)CC(C)C3)cc2)cc1` (stereo not drawn), `Cc1ccc(S(=O)(=O)NCC(=O)N2CCN(c3ccc(F)cc3)CC2)cc1` is higher in “hERG current change (%, negative = inhibition) at 10uM” value: -28.1% for the first, -10.2% for the second.

Going from `COC(=O)c1cc(S(=O)(=O)N2CCC(C)CC2)ccc1F` to `O=C(CNS(=O)(=O)c1ccc(F)cc1)N1CCCC1`, the “hERG current change (%, negative = inhibition) at 10uM” value rises from -18% to 12%.

Going from `COc1ccc(CCNCc2ccsc2)cc1OC` to `COc1cc(C(C)=O)ccc1OCC(O)CN1CCN(c2ccc(C)c(C)c2)CC1` (stereo not drawn), the “hERG current change (%, negative = inhibition) at 10uM” value falls from 1.86% to -39.6%.

Compared with `O=C(CNS(=O)(=O)c1ccc(Br)cc1)N1CCN(c2ccc(F)cc2)CC1`, `O=C(CNS(=O)(=O)c1ccc(F)cc1)N1CCN(c2ccc(F)cc2)CC1` is higher in “hERG current change (%, negative = inhibition) at 10uM” value: -56.5% for the first, -51.7% for the second.

Going from `O=C(CNS(=O)(=O)c1ccc(Br)s1)N1CCN(c2ccc(F)cc2)CC1` to `COc1cc(C(C)=O)ccc1OCC(O)CN1CCN(c2ccc(F)cc2)CC1` (stereo not drawn), the “hERG current change (%, negative = inhibition) at 10uM” value falls from -25.2% to -39%.

First: COc1cc([N+](=O)[O-])ccc1NC(=O)NCc1ccco1
Second: COCc1cc(C)nc(OCC(=O)N/N=C/c2ccc(-c3cc([N+](=O)[O-])ccc3Cl)o2)c1C#N
The “hERG current change (%, negative = inhibition) at 10uM” value of the first is lower: 10.9% for the first, 18% for the second.

First: CCOc1ccccc1C1CC(=O)NC2=C1C(=O)CCC2 (stereo not drawn)
Second: O=C1CCC/C(=N/NC(=O)c2sc3ccccc3c2Cl)C1
The “hERG current change (%, negative = inhibition) at 10uM” value of the first is higher: 13.6% for the first, 5.82% for the second.

Going from `COc1cc(C(C)=O)ccc1OCC(O)CN1CCN(c2c(C)cccc2C)CC1` (stereo not drawn) to `COc1cc(C(C)=O)ccc1OCC(O)CN1CCN(c2ccc(C)cc2C)CC1` (stereo not drawn), the “hERG current change (%, negative = inhibition) at 10uM” value rises from -60.3% to -58.3%.

First: COc1cc(C(C)=O)ccc1OCC(O)CN1CCN(c2cc(C)cc(C)c2)CC1 (stereo not drawn)
Second: COc1cc(C(C)=O)ccc1OCC(O)CN1CCN(c2ccccc2)CC1 (stereo not drawn)
The “hERG current change (%, negative = inhibition) at 10uM” value of the first is lower: -56.2% for the first, -31.5% for the second.

First: COc1cc(C(C)=O)ccc1OCC(O)Cn1nc(C)c(Br)c1C (stereo not drawn)
Second: COc1cc(C(C)=O)ccc1OCC(O)CN1CCN(c2ccccn2)CC1 (stereo not drawn)
The “hERG current change (%, negative = inhibition) at 10uM” value of the first is higher: -7% for the first, -9.62% for the second.

Going from `COc1ccc(C(=O)/C=C/Nc2c(C)n(C)n(-c3ccccc3)c2=O)c(OC)c1` to `COc1ccc(OC)c2sc(N(CCCN(C)C)C(=O)CCS(=O)(=O)c3ccccc3)nc12.Cl`, the “hERG current change (%, negative = inhibition) at 10uM” value falls from 0.857% to -70.5%.

First: COc1ccc(NC2CCCN(C(=O)CCc3scnc3C)C2)cc1 (stereo not drawn)
Second: CC(=O)c1ccc(S(=O)(=O)NCCC(=O)OCC(=O)N2CCCC2=O)cc1
The “hERG current change (%, negative = inhibition) at 10uM” value of the first is higher: 12.2% for the first, -7.6% for the second.

Going from `CS(=O)(=O)c1ccc(N2CCN(C3CC(=O)NC3=O)CC2)cc1` (stereo not drawn) to `COc1ccc(Cl)c2sc(N(CCN(C)C)C(=O)CCS(=O)(=O)c3ccc(C)cc3)nc12.Cl`, the “hERG current change (%, negative = inhibition) at 10uM” value falls from 13.1% to -7.51%.

Going from `COc1cccc2sc(N(CCCN(C)C)C(=O)C(c3ccccc3)c3ccccc3)nc12.Cl` to `COc1cccc2sc(N(CCCN(C)C)C(=O)c3sc4ccccc4c3Cl)nc12.Cl`, the “hERG current change (%, negative = inhibition) at 10uM” value rises from -72.7% to -24.6%.

Compared with `COc1cccc2sc(N(CCN(C)C)C(=O)/C=C/c3cccs3)nc12.Cl`, `COc1cccc2sc(N(CCCN(C)C)C(=O)CCS(=O)(=O)c3ccccc3)nc12` is lower in “hERG current change (%, negative = inhibition) at 10uM” value: -41.5% for the first, -62.7% for the second.

First: CCOc1cccc2sc(N(CCN(C)C)C(=O)CCS(=O)(=O)c3ccccc3)nc12.Cl
Second: Cn1c(=O)c2nc(NCc3ccccc3)cnc2n(C)c1=O
The “hERG current change (%, negative = inhibition) at 10uM” value of the first is lower: -23.5% for the first, -1.44% for the second.

`Fc1cccc(Cl)c1Cn1nnc2c(-n3ccnc3)ncnc21` was tested, and the “hERG current change (%, negative = inhibition) at 10uM” value was 0.152%.
